# Values joined by “and” are separate entries in the source; they are usually repeats but may differ in a detail not shown here. Equal entries are not always repeated. Results filed as inconclusive are left out. For part of these data: Potency and affinity values are given separately. Active and inactive are the calls of the source. Rule as the data show it, unless noted: active = inhibition above about 80%; inactive = the rest.
# Assays:
# [1] = growth inhibition, single agents and combos, CRL2098, cell-based, BGB or cisplatin IC20 combos, synergistic combos for chromothripsis tumors (AID 1671454); conditions: CRL2098 osteosarcoma cells, drug combinations, stronger effect = higher value;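 also: cells exposed for 96 h before readout; 0% = vehicle DMSO and 100% = killing by high DMSO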
# [2] = growth inhibition, single agents and combos, HD-MB03, cell-based, BGB or cisplatin IC20 combos, synergistic combos for chromothripsis tumors (AID 1671455; in the data active = inhibition above about 83%;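 also: 0% = vehicle DMSO and 100% = high DMSO as cytotoxic control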); conditions: HD-MB03 medulloblastoma cells, stronger effect = higher value
# [3] = growth inhibition, single agents and combos, UWB1.289, cell-based, BGB or cisplatin combos, synergistic combos for chromothripsis tumors (AID 1671456); conditions: UWB1.289 ovarian carcinoma cells, stronger effect = higher value;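 also: cells exposed to compound for four days; 0% = vehicle DMSO and 100% = killing by high DMSO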
# [4] = growth inhibition, single agents and combos, LFS_MB_2R, cell-based, cisplatin combos, synergistic combos for chromothripsis tumors (AID 1671457); conditions: LFS_MB_2R medulloblastoma cells, stronger effect = higher value;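 also: cells exposed to compound for four days before readout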
# [5] = UWB1.289_BRCA1 ovarian cancer growth, cell-based, BGB or cisplatin combinations (AID 1671459); conditions: UWB1.289 BRCA1 ovarian carcinoma, drug combinations, stronger effect = higher value
# [6] = drug combination toxicity in non-malignant astrocytes – cell-based, BGB or cisplatin IC20 combos, cytotoxicity control for chromothriptic childhood tumor combination screen (AID 1671460); conditions: Human astrocytes, viability inhibition, drug combinations, at 0.5 µM, stronger effect = higher value;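 also: cells exposed to compounds for 96 hours before viability readout; 0% = vehicle and 100% = killing control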
# [7] = viability loss in pontine glioma line – cell-based, SU-DIPG-XXV, MIPE5.0, CellTiter-Glo, qHTS, dose response (AID 1347065; cut-off not given, nearly all actives have AC50 up to about 26 µM;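 also: cells exposed to compound for 48 hours before ATP readout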); conditions: CellTiter-Glo ATP luminescence
# [8] = chitosan synthesis blockers in C. neoformans – flow cytometry, Cibacron Brilliant Red staining (AID 1347148; call rule not given here;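 also: compound exposure lasted three days at 37 degrees C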); conditions: Cryptococcus neoformans chitosan, stronger effect = lower value; at 10 µM unless noted
# [9] = viability loss in pontine glioma line – cell-based, SU-DIPG-XIII, MIPE5.0, CellTiter-Glo, qHTS, dose response (AID 1347064; cut-off not given, nearly all actives have AC50 up to about 23 µM); conditions: CellTiter-Glo ATP luminescence
# [10] = viability loss in pontine glioma line – cell-based, SU-DIPG-XVII, MIPE5.0, CellTiter-Glo, qHTS, dose response (AID 1347060; cut-off not given, nearly all actives have AC50 up to about 26 µM;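 as to AC50: cells exposed to compound for 48 hours before viability readout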); conditions: CellTiter-Glo ATP luminescence
# [11] = JHH-DIPG-1 glioma cell viability, MIPE5.0 library, CellTiter-Glo luminescence, qHTS (AID 1347067; cut-off not given, nearly all actives have AC50 up to about 26 µM;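 also: cells exposed to compound for 48 hours before readout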); conditions: JHH-DIPG-1 glioma viability, CellTiter-Glo ATP luminescence
# [12] = growth inhibition of DIPG cells – cell-based, MIPE5.0 library, qHTS (AID 1347068; cut-off not given, nearly all actives have IC50 up to about 30 µM); conditions: SU-DIPG-XXV viability
# [13] = tested on: Neuropilin-2 / VEGF-C interaction (human); experiment: small molecules blocking Neuropilin-2/VEGF-C interaction – biochemical, microplate binding format, z-score (AID 743281; call rule not given here); conditions: microplate NRP2/VEGF-C binding assay; stronger effect = lower value
# [14] = compounds altering HSF1 focus formation in cells – imaging, Selleck Cancer Library (AID 1347162; in the data active = plate-normalised HSF1 focus index below about 0.46); conditions: human cells, HSF1 nuclear foci imaging, at 10 µM; SSMD: measured here: HSF1 foci SSMD mean; cell count: measured here: cell number; plate-normalised HSF1 focus index: stronger effect = lower value
# [15] = antimalarial activity against Dd2 strain (AID 2302;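 active = growth inhibition above 50% at the single 2 µM test dose, taken to imply half-maximal potency below 2 µM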;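 also: 0% = DMSO untreated growth and 100% = chloroquine plus artemisinin killed control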); conditions: P. falciparum Dd2 in RBCs, LDH growth readout, 72 h; at 2 µM; stronger effect = higher value
# [16] = human hepatoma cell viability loss – ATP luminescence, cytotoxicity control for P. falciparum antimalarial project, primary screen (AID 2303;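 active = inhibition above 50%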;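 also: 0% = DMSO wells and 100% = digitonin-killed cells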); conditions: HepG2 viability, 24-48 h, at 10 µM, stronger effect = higher value
# [17] = biological target: Calcium-dependent protein kinase 1 (Plasmodium falciparum (isolate 3D7)) (UniProt P62344); experiment: PfCDPK1 kinase inhibitors, biochemical, TCAMS library (AID 1159585; cut-off not given, nearly all actives have IC50 up to about 0.98 µM;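 also: inhibitors leave more ATP so luminescence rises with inhibition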); conditions: recombinant PfCDPK1, Kinase-Glo ATP depletion luminescence
# Calcium-dependent protein kinase 1 (Plasmodium falciparum (isolate 3D7)), sequence (P62344 whole entry, looked up): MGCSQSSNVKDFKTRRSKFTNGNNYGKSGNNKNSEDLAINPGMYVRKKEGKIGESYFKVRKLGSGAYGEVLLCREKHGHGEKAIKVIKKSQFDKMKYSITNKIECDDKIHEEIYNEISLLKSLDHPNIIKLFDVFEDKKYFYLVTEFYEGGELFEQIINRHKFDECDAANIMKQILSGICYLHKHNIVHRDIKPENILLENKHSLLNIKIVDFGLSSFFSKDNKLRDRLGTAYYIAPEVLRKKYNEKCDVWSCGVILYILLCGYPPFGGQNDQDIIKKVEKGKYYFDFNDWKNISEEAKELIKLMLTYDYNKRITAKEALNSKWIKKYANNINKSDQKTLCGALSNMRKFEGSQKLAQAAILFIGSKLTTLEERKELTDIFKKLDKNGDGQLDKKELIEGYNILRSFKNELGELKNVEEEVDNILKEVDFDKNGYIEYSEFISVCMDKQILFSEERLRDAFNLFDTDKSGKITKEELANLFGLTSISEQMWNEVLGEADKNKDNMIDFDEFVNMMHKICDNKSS
# [18] = biological target: Plasmodium falciparum protein kinase 6 (PK6, PF3D7_1337100) (UniProt Q8IDW1); experiment: PfPK6 kinase inhibitors, biochemical, TCAMS library (AID 1159586; call rule not given here); conditions: recombinant PfPK6, Kinase-Glo ATP depletion luminescence
# Plasmodium falciparum protein kinase 6 (PK6, PF3D7_1337100), sequence (Q8IDW1 1-305): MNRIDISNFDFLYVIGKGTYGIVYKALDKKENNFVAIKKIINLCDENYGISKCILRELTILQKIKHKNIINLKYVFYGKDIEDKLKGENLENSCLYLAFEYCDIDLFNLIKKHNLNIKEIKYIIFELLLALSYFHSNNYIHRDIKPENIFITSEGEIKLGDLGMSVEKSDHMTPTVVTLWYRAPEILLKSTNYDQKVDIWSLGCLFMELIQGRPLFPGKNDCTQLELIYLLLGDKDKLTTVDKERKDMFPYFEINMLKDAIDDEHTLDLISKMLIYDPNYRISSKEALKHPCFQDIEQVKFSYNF
# [19] = biological target: Protein kinase 7 (PK7), Plasmodium falciparum 3D7 (PF3D7_0213400) (UniProt Q7YTF7); experiment: inhibition of Plasmodium PK7 catalytic activity – biochemical, TCAMS antimalarial set, Kinase-Glo luminescence (AID 1159587; call rule not given here); conditions: recombinant PfPK7, Kinase-Glo ATP depletion luminescence
# Protein kinase 7 (PK7), Plasmodium falciparum 3D7 (PF3D7_0213400), sequence (Q7YTF7 1-343): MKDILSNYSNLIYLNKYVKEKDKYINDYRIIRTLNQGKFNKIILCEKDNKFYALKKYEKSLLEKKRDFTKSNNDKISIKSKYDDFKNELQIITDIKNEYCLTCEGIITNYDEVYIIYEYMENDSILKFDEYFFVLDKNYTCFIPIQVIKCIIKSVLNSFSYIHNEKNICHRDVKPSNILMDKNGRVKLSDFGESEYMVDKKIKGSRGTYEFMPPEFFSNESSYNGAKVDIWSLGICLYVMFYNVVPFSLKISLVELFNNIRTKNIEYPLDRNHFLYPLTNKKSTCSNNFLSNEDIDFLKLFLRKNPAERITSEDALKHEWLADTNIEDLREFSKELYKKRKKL
# [20] = biological target: Calcium-dependent protein kinase 4 (Plasmodium falciparum (isolate 3D7)) (UniProt Q8IBS5); experiment: PfCDPK4 kinase inhibitors, biochemical, TCAMS library (AID 1159588; cut-off not given, nearly all actives have IC50 up to about 0.91 µM); conditions: recombinant PfCDPK4, Kinase-Glo ATP depletion luminescence
# Calcium-dependent protein kinase 4 (Plasmodium falciparum (isolate 3D7)), sequence (Q8IBS5 whole entry, looked up): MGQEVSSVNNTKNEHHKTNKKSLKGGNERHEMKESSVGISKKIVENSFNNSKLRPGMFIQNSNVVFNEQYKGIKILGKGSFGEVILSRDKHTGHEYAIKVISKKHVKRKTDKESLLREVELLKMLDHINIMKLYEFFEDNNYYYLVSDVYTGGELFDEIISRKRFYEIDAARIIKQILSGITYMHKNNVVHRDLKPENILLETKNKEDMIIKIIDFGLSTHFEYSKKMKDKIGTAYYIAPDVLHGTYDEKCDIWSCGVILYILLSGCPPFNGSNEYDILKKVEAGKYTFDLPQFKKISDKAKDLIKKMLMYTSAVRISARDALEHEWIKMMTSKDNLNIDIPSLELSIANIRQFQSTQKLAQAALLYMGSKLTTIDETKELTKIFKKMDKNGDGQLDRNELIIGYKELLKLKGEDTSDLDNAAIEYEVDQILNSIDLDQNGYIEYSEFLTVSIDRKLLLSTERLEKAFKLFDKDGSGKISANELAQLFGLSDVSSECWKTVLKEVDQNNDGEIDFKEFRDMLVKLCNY
# [21] = measured here: combination with BGB at IC20, at 0.5 µM
# [22] = measured here: combination with cisplatin at IC20, at 0.5 µM
# [23] = measured here: combo with BGB at IC20, at 0.5 µM
# [24] = measured here: combo with cisplatin at IC20, at 0.5 µM
# [25] = measured here: inhibition with BGB combination, at 0.05 µM
# [26] = measured here: inhibition with cisplatin combination, at 0.05 µM
# [27] = measured here: combination with cisplatin, at 0.5 µM
# [28] = measured here: combination with cisplatin, at 5 µM
# [29] = BGB combination, concentration series, at 5 µM
# [30] = cisplatin combination, concentration series, at 5 µM
# [31] = measured here: combo with BGB IC20
# [32] = measured here: combo with cisplatin IC20
smiles,measurement,setting,value
Cc1ccc2nc(N)[nH]c(=O)c2c1Sc1ccncc1,inhibition,[1]; at 0.5 µM,-63.7% (inactive)
same,inhibition,[1]; [21],-72.3%
same,inhibition,[1]; [22],-84.4%
same,inhibition,[2]; at 0.5 µM,-15.4% (inactive)
same,inhibition,[2]; [23],-11.9%
same,inhibition,[2]; [24],-25.1%
same,inhibition,[3]; at 0.5 µM,-17.5% (inactive)
same,inhibition,[3]; [25],4.97%
same,inhibition,[3]; [26],-23%
same,inhibition,[4]; at 0.5 µM,-12.4% (inactive)
same,inhibition,[4]; [27],-25.9%
same,inhibition,[4]; [28],-11.5%
same,inhibition,[5]; [29],-8.1%
same,inhibition,[5]; at 0.5 µM,-23.6% (inactive)
same,inhibition,[5]; [30],-9.76%
same,inhibition,[6],-6.91% (inactive)
same,inhibition,[6]; [31],-8.77%
same,inhibition,[6]; [32],-12.3%
Cc1c(-c2ccc(O)cc2)n(Cc2ccc(OCCN3CCCCCC3)cc2)c2ccc(O)cc12,AC50,[7],20.9 µM (active)
CN1C[C@@H]2C[C@H]1CN2c1cc2c(cc1F)c(=O)c(C(=O)O)cn2C1CC1,inhibition,[1]; at 0.5 µM,-70.8% (inactive)
same,inhibition,[1]; [21],-121%
same,inhibition,[1]; [22],-50%
same,inhibition,[2]; at 0.5 µM,-14.8% (inactive)
same,inhibition,[2]; [23],-11.6%
same,inhibition,[2]; [24],-20.6%
same,inhibition,[3]; at 0.5 µM,-14.3% (inactive)
same,inhibition,[3]; [25],-14.8%
same,inhibition,[3]; [26],-20.1%
same,inhibition,[4]; at 0.5 µM,-7.92% (inactive)
same,inhibition,[4]; [27],-3.36%
same,inhibition,[4]; [28],-96.9%
same,inhibition,[5]; [29],-23.3%
same,inhibition,[5]; at 0.5 µM,-16% (inactive)
same,inhibition,[5]; [30],2.38%
same,inhibition,[6],-25.7% (inactive)
same,inhibition,[6]; [31],-14.8%
same,inhibition,[6]; [32],-51.5%
Cc1cccc(Nc2cc(Cl)nc(SCC(=O)O)n2)c1C,fold fluorescence,[8],4.05 (inactive)
CCCCCCCCCCCCCCCCCCOP(=O)([O-])OC1CC[N+](C)(C)CC1,outcome,[9],inactive
CCCC(CCC)C(=O)O,outcome,[10],inactive
same,outcome,[7],inactive
same,outcome,[11],inactive
same,outcome,[12],inactive
same,inhibition,[1]; at 0.5 µM,-45.4% (inactive) and -15.9% (inactive)
same,inhibition,[1]; [21],-45.9% and -23.5%
same,inhibition,[1]; [22],-34.5% and 0.202%
same,inhibition,[2]; at 0.5 µM,-15.1% (inactive) and -0.6% (inactive)
same,inhibition,[2]; [23],-17% and -10.3%
same,inhibition,[2]; [24],-14.1% and 6.37%
same,inhibition,[3]; at 0.5 µM,-4.81% (inactive) and 13.2% (inactive)
same,inhibition,[3]; [25],-26.3% and 5.38%
same,inhibition,[3]; [26],-23.4% and 27.8%
same,inhibition,[4]; at 0.5 µM,-16.9% (inactive) and 1.18% (inactive)
same,inhibition,[4]; [27],-15.6% and 6.48%
same,inhibition,[4]; [28],-69.4% and 11.4%
same,inhibition,[5]; [29],-15.2% and 3.45%
same,inhibition,[5]; at 0.5 µM,-19% (inactive) and 7.15% (inactive)
same,inhibition,[5]; [30],0.227% and -13.4%
same,inhibition,[6],-9% (inactive) and 2.09% (inactive)
same,inhibition,[6]; [31],-11% and 1.03%
same,inhibition,[6]; [32],0.797% and 9.29%
COC(=O)C1=C(C)NC(C)=C(C(=O)OC)C1c1ccccc1[N+](=O)[O-],z-score,[13],-0.452 (inactive)
same,fold fluorescence,[8],3.72 [at 144.4 µM] (inactive)
CN1C(=O)CC[C@H]1c1cccnc1,z-score,[13],-0.371 (inactive)
CN(C)C(=O)C(CCN1CCC(O)(c2ccc(Cl)cc2)CC1)(c1ccccc1)c1ccccc1,outcome,[9],inactive
same,outcome,[11],inactive
same,outcome,[12],inactive
same,fold fluorescence,[8],10.1 [at 104.8 µM] (inactive)
NC(=O)c1cccnc1,z-score,[13],1.84 (inactive)
same,outcome,[10],inactive
same,outcome,[9],inactive
same,outcome,[7],inactive
same,outcome,[11],inactive
same,outcome,[12],inactive
CC(C(=O)O)c1cccc(C(=O)c2ccccc2)c1 (configuration not stated),outcome,[10],inactive
same,outcome,[9],inactive
same,outcome,[7],inactive
same,outcome,[11],inactive
O=C(CCCN1CCC(O)(c2ccc(Cl)cc2)CC1)c1ccc(F)cc1,z-score,[13],-0.0752 (inactive)
N=c1nc(N2CCCCC2)cc(N)n1O,fold fluorescence,[8],4.24 [at 238.9 µM] (inactive)
CC(C)(C)NCC(O)c1ccc(O)c(CO)c1 (configuration not stated),z-score,[13],-0.605 (inactive)
same,outcome,[10],inactive
same,outcome,[9],inactive
same,outcome,[7],inactive
same,outcome,[11],inactive
same,outcome,[12],inactive
CC(C)OC(=O)C(C)(C)Oc1ccc(C(=O)c2ccc(Cl)cc2)cc1,outcome,[9],inactive
same,outcome,[11],inactive
same,outcome,[12],inactive
COCCCOc1ccnc(CS(=O)c2nc3ccccc3[nH]2)c1C (configuration not stated),z-score,[13],0.22 (inactive)
same,outcome,[10],inactive
same,outcome,[7],inactive
same,outcome,[12],inactive
CCn1cc(C(=O)O)c(=O)c2ccc(C)nc21,inhibition,[1]; at 0.5 µM,-8.42% (inactive) and -27% (inactive)
same,inhibition,[1]; [21],-13.8% and -3.06%
same,inhibition,[1]; [22],2.7% and -23.8%
same,inhibition,[2]; at 0.5 µM,-1.5% (inactive) and -3.12% (inactive)
same,inhibition,[2]; [23],-0.571% and -10.6%
same,inhibition,[2]; [24],-1.78% and 8.77%
same,inhibition,[3]; at 0.5 µM,13.8% (inactive) and -1.94% (inactive)
same,inhibition,[3]; [25],-3.65% and -15.7%
same,inhibition,[3]; [26],2.92% and -1.74%
same,inhibition,[4]; at 0.5 µM,5.5% (inactive) and -20.2% (inactive)
same,inhibition,[4]; [27],1.69% and -14.8%
same,inhibition,[4]; [28],8.3% and -22.4%
same,inhibition,[5]; [29],11.3% and 18.4%
same,inhibition,[5]; at 0.5 µM,11% (inactive) and -9.48% (inactive)
same,inhibition,[5]; [30],7.14% and -4.85%
same,inhibition,[6],1.03% (inactive) and 6.47% (inactive)
same,inhibition,[6]; [31],-4.36% and 3.89%
same,inhibition,[6]; [32],17.2% and 0.487%
COc1c2occc2cc2ccc(=O)oc12,outcome,[10],inactive
same,outcome,[9],inactive
same,outcome,[11],inactive
same,outcome,[12],inactive
CCN(CC)CCOc1ccc(Cc2ccccc2)cc1,outcome,[9],inactive
same,outcome,[11],inactive
same,outcome,[12],inactive
CN1CCN(C2=Nc3cc(Cl)ccc3Nc3ccccc32)CC1,AC50,[7],13.2 µM (active)
same,outcome,[12],inactive
same,fold fluorescence,[8],11 [at 153 µM] (inactive)
COc1ccc2cc([C@H](C)C(=O)O)ccc2c1,z-score,[13],-0.354 (inactive)
same,outcome,[10],inactive
same,outcome,[11],inactive
same,outcome,[12],inactive
Cc1ccc(-n2nc(C(C)(C)C)cc2NC(=O)Nc2ccc(OCCN3CCOCC3)c3ccccc23)cc1,outcome,[10],inactive
same,outcome,[9],inactive
same,outcome,[7],inactive
same,outcome,[11],inactive
same,outcome,[12],inactive
same,SSMD,[14],3.54
same,cell count,[14],7570
same,plate-normalised HSF1 focus index,[14],1.13 (inactive)
COc1cc(Cc2cnc(N)nc2N)cc(OC)c1OC,growth inhibition,[15],2% (inactive)
same,inhibition,[16],0% (inactive)
same,outcome,[17],inactive
same,outcome,[18],inactive
same,outcome,[19],inactive
same,outcome,[20],inactive
O=C(O)CCc1nc(-c2ccccc2)c(-c2ccccc2)o1,z-score,[13],0.876 (inactive)
CN1[C@@H]2CC(OC(=O)[C@H](CO)c3ccccc3)C[C@H]1[C@@H]1O[C@@H]12 (some centres not stated),z-score,[13],-0.461 (inactive)
COc1ccc(-c2nc3ccc(C4=NNC(=O)CC4C)cc3[nH]2)cc1 (configuration not stated),AC50,[10],16.6 µM (active)
O=C(NCC1CCCCN1)c1cc(OCC(F)(F)F)ccc1OCC(F)(F)F (configuration not stated),outcome,[10],inactive
same,outcome,[9],inactive
same,outcome,[7],inactive
same,outcome,[11],inactive
same,outcome,[12],inactive

# — PubChem BioAssay
